Data taken from PubChem BioAssay AID1159580 (chemical genetic matrix, 2015).
The campaign covered roughly 5,500 compounds. About 2,000 (36%) were called active. Not shown: some 18% with an inconclusive outcome. Cut-off read from the data, not from the text of the source: active = normalized growth mostly below about 0.91 (no sharp cut-off); inconclusive = no clear call, values can overlap the other calls; inactive = mostly above about 0.92. The list shows a part of the results.

Experiment: chemical genetic growth profiling, strain panel (AID 1159580);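 note: tested at 20 µM; growth read once vehicle control cultures reached saturation at 30 °C; 1 = growth at the plate median or of vehicle wells; lower values mean less growth of the strain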
Conditions: S. cerevisiae deletion strains, growth OD

Measured: normalized growth

OC[C@H]1O[C@H](OCCCc2ccc(O)cc2)[C@H](O)[C@@H](O)[C@@H]1O
inactive: locus YHR030C, strain SLT2, active compounds read low 0.97 | locus YHR079C, strain IRE1, active compounds read low 0.993 | locus YJL095W, strain BCK1, active compounds read low 1 | locus YJR066W, strain TOR1, active compounds read low 0.93 | locus YLR113W, strain HOG1, active compounds read low 0.979 | locus YNL183C, strain NPR1, active compounds read low 0.933 | locus YOR231W, strain MKK1, active compounds read low 0.975 | locus YPL256C, strain CLN2, active compounds read low 0.968
